Measurements from publication PMC7862700, “An all-to-all approach to the identification of sequence-specific readers for epigenetic DNA modifications on cytosine”.

The sequences below were run against ETV5 (Homo sapiens, UniProt P41161 1-510) (assay: DAPPL (digital affinity profiling via proximity ligation, sequencing); 10 mM Tris-HCl pH 7.5, 50 mM NaCl, 1 mM DTT, 4% glycerol, room temperature, 30 min; GST-TFs on glutathione beads, 16-mer random dsDNA library, 0.1% formaldehyde crosslink after washing; high values mean tight binding). Conditions: protein: recombinant; tags: N-terminal GST; dsDNA, one strand shown.
Sequence of ETV5 (P41161 whole entry, the tested form may be a part): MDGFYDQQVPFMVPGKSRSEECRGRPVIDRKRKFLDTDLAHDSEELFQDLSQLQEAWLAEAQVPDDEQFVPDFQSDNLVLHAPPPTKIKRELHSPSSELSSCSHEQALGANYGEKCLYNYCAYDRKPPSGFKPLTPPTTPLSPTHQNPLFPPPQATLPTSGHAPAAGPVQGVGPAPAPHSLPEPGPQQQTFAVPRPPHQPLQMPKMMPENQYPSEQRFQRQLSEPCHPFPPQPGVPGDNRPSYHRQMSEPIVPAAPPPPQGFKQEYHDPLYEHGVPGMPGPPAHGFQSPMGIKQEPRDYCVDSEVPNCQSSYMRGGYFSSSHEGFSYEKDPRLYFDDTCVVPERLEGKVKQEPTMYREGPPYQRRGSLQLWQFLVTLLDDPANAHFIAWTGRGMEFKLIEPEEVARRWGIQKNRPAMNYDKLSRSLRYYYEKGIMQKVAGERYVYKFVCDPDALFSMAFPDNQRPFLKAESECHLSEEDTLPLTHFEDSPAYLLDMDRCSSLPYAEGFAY
Procedure, shortened: (§1)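 Sequencing on an Illumina NextSeq500 followed washing, crosslinking with 0.1% formaldehyde, proximity ligation (BsaI/T4 ligase, 1 h, 37 °C) and PCR amplification of pools that had been incubated for 30 min at room temperature with 200 nmole of a random double-stranded 16-mer DNA library in Tris/NaCl/DTT/glycerol buffer. Each pool held DNA-barcoded human transcription factors, expressed in yeast as GST fusions and captured on glutathione beads, plus a tag-only sample. Binding signal is a hexamer's read frequency for a factor divided by its frequency in the tag-only sample.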

| Sequence | binding signal |
| --- | --- |
| CCTACT | 1.57 fold enrichment (6-mer frequency, TF over GST control) |
| TCCTAG | 1.33 fold enrichment (6-mer frequency, TF over GST control) |
| GCACTT | 1.88 fold enrichment (6-mer frequency, TF over GST control) |
| TATCAT | 1.07 fold enrichment (6-mer frequency, TF over GST control) |
| ATAGTA | 1.18 fold enrichment (6-mer frequency, TF over GST control) |
| TCATCC | 1.35 fold enrichment (6-mer frequency, TF over GST control) |
| CCATAA | 1.12 fold enrichment (6-mer frequency, TF over GST control) |
| TACGCG | 1.21 fold enrichment (6-mer frequency, TF over GST control) |
| TAATCT | 1.44 fold enrichment (6-mer frequency, TF over GST control) |
| GCTTGC | 1.22 fold enrichment (6-mer frequency, TF over GST control) |
| TTCGTT | 1.4 fold enrichment (6-mer frequency, TF over GST control) |
| TCAACC | 1.22 fold enrichment (6-mer frequency, TF over GST control) |
| TGCTAT | 1.43 fold enrichment (6-mer frequency, TF over GST control) |
| CTACTC | 1.35 fold enrichment (6-mer frequency, TF over GST control) |
| ATCAAC | 1.04 fold enrichment (6-mer frequency, TF over GST control) |
| CTTGCG | 1.36 fold enrichment (6-mer frequency, TF over GST control) |
| ATGTTC | 1.16 fold enrichment (6-mer frequency, TF over GST control) |
| ATGAGC | 1.23 fold enrichment (6-mer frequency, TF over GST control) |
| AAATCA | 1.26 fold enrichment (6-mer frequency, TF over GST control) |
| TGACCC | 1.41 fold enrichment (6-mer frequency, TF over GST control) |

| Sequence | binding signal |
| --- | --- |
| TAAATT | 1.26 fold enrichment (6-mer frequency, TF over GST control) |
| TCCTTG | 1.22 fold enrichment (6-mer frequency, TF over GST control) |
| CCATAT | 1.24 fold enrichment (6-mer frequency, TF over GST control) |
| CTAACT | 1.34 fold enrichment (6-mer frequency, TF over GST control) |
| CTGCTT | 1.66 fold enrichment (6-mer frequency, TF over GST control) |
| AATTAC | 1.28 fold enrichment (6-mer frequency, TF over GST control) |
| TGTGCT | 1.18 fold enrichment (6-mer frequency, TF over GST control) |
| ATACAA | 1.15 fold enrichment (6-mer frequency, TF over GST control) |
| TTACTA | 1.22 fold enrichment (6-mer frequency, TF over GST control) |
| ACTCGT | 1.22 fold enrichment (6-mer frequency, TF over GST control) |
| AAACAA | 1.28 fold enrichment (6-mer frequency, TF over GST control) |
| AAAAAG | 1.3 fold enrichment (6-mer frequency, TF over GST control) |
| CCCGAT | 1.2 fold enrichment (6-mer frequency, TF over GST control) |
| TATTCA | 1.33 fold enrichment (6-mer frequency, TF over GST control) |
| CAATTA | 1.16 fold enrichment (6-mer frequency, TF over GST control) |
| CTTTTG | 1.38 fold enrichment (6-mer frequency, TF over GST control) |
| ACGTCC | 1.65 fold enrichment (6-mer frequency, TF over GST control) |
| CCCTTC | 1.54 fold enrichment (6-mer frequency, TF over GST control) |
| ATGACA | 1.29 fold enrichment (6-mer frequency, TF over GST control) |
| AATCAA | 1.14 fold enrichment (6-mer frequency, TF over GST control) |

What follows are sequences tested against HSF1 (Homo sapiens, UniProt Q00613 1-529) in the same assay as above. Conditions: protein: recombinant; tags: N-terminal GST; chain copies: 3; dsDNA, one strand shown.
Sequence of HSF1 (Q00613 whole entry): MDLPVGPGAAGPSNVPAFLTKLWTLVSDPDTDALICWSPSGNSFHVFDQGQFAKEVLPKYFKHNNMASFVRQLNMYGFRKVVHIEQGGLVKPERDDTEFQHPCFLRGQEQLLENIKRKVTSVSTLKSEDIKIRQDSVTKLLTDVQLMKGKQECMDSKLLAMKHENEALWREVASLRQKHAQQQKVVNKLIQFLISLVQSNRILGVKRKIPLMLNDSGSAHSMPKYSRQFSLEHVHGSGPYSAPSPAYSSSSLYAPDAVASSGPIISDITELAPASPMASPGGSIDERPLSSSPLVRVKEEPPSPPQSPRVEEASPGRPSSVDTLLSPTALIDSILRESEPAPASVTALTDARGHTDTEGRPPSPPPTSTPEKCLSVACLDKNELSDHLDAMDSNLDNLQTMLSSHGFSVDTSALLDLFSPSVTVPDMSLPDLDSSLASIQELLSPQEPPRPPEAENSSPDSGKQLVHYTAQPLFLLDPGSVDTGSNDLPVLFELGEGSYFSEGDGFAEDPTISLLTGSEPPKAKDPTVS
Procedure, shortened: as §1

| Sequence | binding signal |
| --- | --- |
| CCTACT | 1.48 fold enrichment (6-mer frequency, TF over GST control) |
| TCCTAG | 1.45 fold enrichment (6-mer frequency, TF over GST control) |
| GCACTT | 1.17 fold enrichment (6-mer frequency, TF over GST control) |
| TATCAT | 1.16 fold enrichment (6-mer frequency, TF over GST control) |
| ATAGTA | 1.16 fold enrichment (6-mer frequency, TF over GST control) |
| TCATCC | 1.38 fold enrichment (6-mer frequency, TF over GST control) |
| CCATAA | 1.29 fold enrichment (6-mer frequency, TF over GST control) |
| TACGCG | 1.17 fold enrichment (6-mer frequency, TF over GST control) |
| TAATCT | 3.55 fold enrichment (6-mer frequency, TF over GST control) |
| GCTTGC | 1.1 fold enrichment (6-mer frequency, TF over GST control) |
| TTCGTT | 1.48 fold enrichment (6-mer frequency, TF over GST control) |
| TCAACC | 1.03 fold enrichment (6-mer frequency, TF over GST control) |
| TGCTAT | 1.22 fold enrichment (6-mer frequency, TF over GST control) |
| CTACTC | 1.32 fold enrichment (6-mer frequency, TF over GST control) |
| ATCAAC | 1.02 fold enrichment (6-mer frequency, TF over GST control) |
| CTTGCG | 1.26 fold enrichment (6-mer frequency, TF over GST control) |
| ATGTTC | 2.33 fold enrichment (6-mer frequency, TF over GST control) |
| ATGAGC | 1.13 fold enrichment (6-mer frequency, TF over GST control) |
| AAATCA | 1.17 fold enrichment (6-mer frequency, TF over GST control) |
| TGACCC | 1.1 fold enrichment (6-mer frequency, TF over GST control) |

| Sequence | binding signal |
| --- | --- |
| TAAATT | 1.51 fold enrichment (6-mer frequency, TF over GST control) |
| TCCTTG | 1.15 fold enrichment (6-mer frequency, TF over GST control) |
| CCATAT | 1.12 fold enrichment (6-mer frequency, TF over GST control) |
| CTAACT | 1.19 fold enrichment (6-mer frequency, TF over GST control) |
| CTGCTT | 1.53 fold enrichment (6-mer frequency, TF over GST control) |
| AATTAC | 1.43 fold enrichment (6-mer frequency, TF over GST control) |
| TGTGCT | 1.15 fold enrichment (6-mer frequency, TF over GST control) |
| ATACAA | 1.03 fold enrichment (6-mer frequency, TF over GST control) |
| TTACTA | 1.79 fold enrichment (6-mer frequency, TF over GST control) |
| ACTCGT | 1.14 fold enrichment (6-mer frequency, TF over GST control) |
| AAACAA | 1.23 fold enrichment (6-mer frequency, TF over GST control) |
| AAAAAG | 1.34 fold enrichment (6-mer frequency, TF over GST control) |
| CCCGAT | 1.38 fold enrichment (6-mer frequency, TF over GST control) |
| TATTCA | 1.32 fold enrichment (6-mer frequency, TF over GST control) |
| CAATTA | 1.12 fold enrichment (6-mer frequency, TF over GST control) |
| CTTTTG | 1.36 fold enrichment (6-mer frequency, TF over GST control) |
| ACGTCC | 1.07 fold enrichment (6-mer frequency, TF over GST control) |
| CCCTTC | 1.35 fold enrichment (6-mer frequency, TF over GST control) |
| ATGACA | 1.09 fold enrichment (6-mer frequency, TF over GST control) |
| AATCAA | 1.13 fold enrichment (6-mer frequency, TF over GST control) |

These sequences were tested against T1, SPIC (Homo sapiens, UniProt Q8N5J4 1-248) in the same assay as above. Conditions: protein: recombinant; tags: N-terminal GST; dsDNA, one strand shown.
T1 sequence: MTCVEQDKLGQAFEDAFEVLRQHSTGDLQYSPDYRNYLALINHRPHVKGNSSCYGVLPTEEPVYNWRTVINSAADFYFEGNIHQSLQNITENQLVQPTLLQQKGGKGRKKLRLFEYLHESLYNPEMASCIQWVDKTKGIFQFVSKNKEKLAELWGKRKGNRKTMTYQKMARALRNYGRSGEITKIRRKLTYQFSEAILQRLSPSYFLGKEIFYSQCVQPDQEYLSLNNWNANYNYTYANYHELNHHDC
Procedure, shortened: as §1

| Sequence | binding signal |
| --- | --- |
| CCTACT | 1.64 fold enrichment (6-mer frequency, TF over GST control) |
| TCCTAG | 1.2 fold enrichment (6-mer frequency, TF over GST control) |
| GCACTT | 1.63 fold enrichment (6-mer frequency, TF over GST control) |
| TATCAT | 1.25 fold enrichment (6-mer frequency, TF over GST control) |
| ATAGTA | 1.29 fold enrichment (6-mer frequency, TF over GST control) |
| TCATCC | 1.39 fold enrichment (6-mer frequency, TF over GST control) |
| CCATAA | 1.33 fold enrichment (6-mer frequency, TF over GST control) |
| TACGCG | 1.12 fold enrichment (6-mer frequency, TF over GST control) |
| TAATCT | 1.3 fold enrichment (6-mer frequency, TF over GST control) |
| GCTTGC | 1.44 fold enrichment (6-mer frequency, TF over GST control) |
| TTCGTT | 1.32 fold enrichment (6-mer frequency, TF over GST control) |
| TCAACC | 1.07 fold enrichment (6-mer frequency, TF over GST control) |
| TGCTAT | 1.37 fold enrichment (6-mer frequency, TF over GST control) |
| CTACTC | 1.21 fold enrichment (6-mer frequency, TF over GST control) |
| ATCAAC | 1.03 fold enrichment (6-mer frequency, TF over GST control) |
| CTTGCG | 1.3 fold enrichment (6-mer frequency, TF over GST control) |
| ATGTTC | 1.32 fold enrichment (6-mer frequency, TF over GST control) |
| ATGAGC | 1.29 fold enrichment (6-mer frequency, TF over GST control) |
| AAATCA | 1.18 fold enrichment (6-mer frequency, TF over GST control) |
| TGACCC | 1.24 fold enrichment (6-mer frequency, TF over GST control) |
